# Experimental data: PubChem BioAssay AID1159580 (chemical genetic matrix, 2015)
# About 2,000 (36%) of roughly 5,500 compounds were called active. Inconclusive results (about 18%) are left out. This is one part of the list. Unmarked numbers belong to inactive results. No stated cut-off is given here; in the data, active means normalized growth mostly below about 0.91 (no sharp cut-off); inconclusive means no clear call, values can overlap the other calls; inactive means mostly above about 0.92.
# Test: chemical genetic growth profiling, strain panel (AID 1159580);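 further: tested at 20 µM; growth read once vehicle control cultures reached saturation at 30 °C; 1 = growth at the plate median or of vehicle wells; lower values mean less growth of the strain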
# Conditions: S. cerevisiae deletion strains, growth OD
compound,measurement,setting,value
CN(C/C=C/C#CC(C)(C)C)Cc1cccc2ccccc12,normalized growth,"locus YAL021C, strain ccr4, active compounds read low",0.121 (active)
same,normalized growth,"locus YAL026C, strain drs2, active compounds read low",0.0882 (active)
same,normalized growth,"locus YAL030W, strain snc1, active compounds read low",0.334 (active)
same,normalized growth,"locus YBL061C, strain skt5, active compounds read low",0.256 (active)
same,normalized growth,"locus YBR009C, strain hhf1, active compounds read low",0.293 (active)
same,normalized growth,"locus YBR023C, strain chs3, active compounds read low",0.254 (active)
same,normalized growth,"locus YBR171W, strain sec66, active compounds read low",0.793 (active)
same,normalized growth,"locus YBR231C, strain swc5, active compounds read low",0.423 (active)
same,normalized growth,"locus YBR279W, strain paf1, active compounds read low",0.376 (active)
same,normalized growth,"locus YCL011C, strain gbp2, active compounds read low",0.228 (active)
same,normalized growth,"locus YCL016C, strain dcc1, active compounds read low",0.334 (active)
same,normalized growth,"locus YCL061C, strain MRC1, active compounds read low",0.478 (active)
same,normalized growth,"locus YCL069W, strain vba3, active compounds read low",0.283 (active)
same,normalized growth,"locus YCR088W, strain abp1, active compounds read low",0.498 (active)
same,normalized growth,"locus YDL005C, strain med2, active compounds read low",0.246 (active)
same,normalized growth,"locus YDL040C, strain nat1, active compounds read low",0.528 (active)
same,normalized growth,"locus YDR001C, strain nth1, active compounds read low",0.573 (active)
same,normalized growth,"locus YDR069C, strain doa4, active compounds read low",0.567 (active)
same,normalized growth,"locus YDR137W, strain rgp1, active compounds read low",0.492 (active)
same,normalized growth,"locus YDR159W, strain sac3, active compounds read low",0.512 (active)
same,normalized growth,"locus YDR195W, strain ref2",1.34 [resistant] (active)
same,normalized growth,"locus YDR297W, strain sur2, active compounds read low",0.398 (active)
same,normalized growth,"locus YDR334W, strain swr1, active compounds read low",0.492 (active)
same,normalized growth,"locus YDR335W, strain msn5, active compounds read low",0.219 (active)
same,normalized growth,"locus YDR392W, strain spt3, active compounds read low",0.163 (active)
same,normalized growth,"locus YEL003W, strain gim4, active compounds read low",0.311 (active)
same,normalized growth,"locus YEL037C, strain rad23, active compounds read low",0.372 (active)
same,normalized growth,"locus YEL061C, strain CIN8 (second series), active compounds read low",0.444 (active)
same,normalized growth,"locus YER015W, strain faa2, active compounds read low",0.384 (active)
same,normalized growth,"locus YER016W, strain bim1, active compounds read low",0.484 (active)
same,normalized growth,"locus YER111C, strain swi4, active compounds read low",0.417 (active)
same,normalized growth,"locus YER155C, strain BEM2 (second series), active compounds read low",0.469 (active)
same,normalized growth,"locus YFR010W, strain ubp6, active compounds read low",0.457 (active)
same,normalized growth,"locus YGL167C, strain pmr1, active compounds read low",0.909 (active)
same,normalized growth,"locus YGL173C, strain kem1, active compounds read low",0.488 (active)
same,normalized growth,"locus YGL227W, strain vid30, active compounds read low",0.536 (active)
same,normalized growth,"locus YGL240W, strain doc1, active compounds read low",0.459 (active)
same,normalized growth,"locus YGL253W, strain hxk2, active compounds read low",0.208 (active)
same,normalized growth,"locus YHR013C, strain ard1, active compounds read low",0.241 (active)
same,normalized growth,"locus YHR027C, strain rpn1, active compounds read low",0.442 (active)
same,normalized growth,"locus YHR030C, strain SLT2, active compounds read low",0.471 (active)
same,normalized growth,"locus YHR079C, strain IRE1, active compounds read low",0.792 (active)
same,normalized growth,"locus YHR142W, strain chs7, active compounds read low",0.174 (active)
same,normalized growth,"locus YJL092W, strain hpr5, active compounds read low",0.468 (active)
same,normalized growth,"locus YJL095W, strain BCK1 (second series), active compounds read low",0.0681 (active)
same,normalized growth,"locus YJL095W, strain BCK1, active compounds read low",0.472 (active)
same,normalized growth,"locus YJL115W, strain asf1, active compounds read low",0.664 (active)
same,normalized growth,"locus YJL129C, strain trk1, active compounds read low",0.351 (active)
same,normalized growth,"locus YJL154C, strain vps35, active compounds read low",0.649 (active)
same,normalized growth,"locus YJL164C, strain tpk1, active compounds read low",0.215 (active)
same,normalized growth,"locus YJL166W, strain qcr8, active compounds read low",0.266 (active)
same,normalized growth,"locus YJL187C, strain SWE1, active compounds read low",0.272 (active)
same,normalized growth,"locus YJR066W, strain TOR1, active compounds read low",0.683 (active)
same,normalized growth,"locus YKL160W, strain elf1, active compounds read low",0.296 (active)
same,normalized growth,"locus YKR026C, strain gcn3, active compounds read low",0.452 (active)
same,normalized growth,"locus YKR091W, strain srl3, active compounds read low",0.626 (active)
same,normalized growth,"locus YLL001W, strain dnm1, active compounds read low",0.37 (active)
same,normalized growth,"locus YLL026W, active compounds read low",0.283 (active)
same,normalized growth,"locus YLL041C, strain sdh2, active compounds read low",0.462 (active)
same,normalized growth,"locus YLR027C, strain aat2, active compounds read low",0.225 (active)
same,normalized growth,"locus YLR113W, strain HOG1, active compounds read low",0.807 (active)
same,normalized growth,"locus YLR221C, strain rsa3, active compounds read low",0.25 (active)
same,normalized growth,"locus YLR258W, strain gsy2, active compounds read low",0.285 (active)
same,normalized growth,"locus YLR262C, strain YPT6 (second series), active compounds read low",0.397 (active)
same,normalized growth,"locus YLR320W, strain mms22, active compounds read low",0.189 (active)
same,normalized growth,"locus YLR342W, strain FKS1, active compounds read low",0.513 (active)
same,normalized growth,"locus YLR357W, strain rsc2, active compounds read low",1.11
same,normalized growth,"locus YLR370C, strain arc18, active compounds read low",0.405 (active)
same,normalized growth,"locus YLR384C, strain iki3, active compounds read low",0.635 (active)
same,normalized growth,"locus YML120C, strain ndi1, active compounds read low",0.325 (active)
same,normalized growth,"locus YMR058W, strain fet3, active compounds read low",0.281 (active)
same,normalized growth,"locus YMR125W, strain sto1, active compounds read low",0.533 (active)
same,normalized growth,"locus YMR129W, active compounds read low",0.361 (active)
same,normalized growth,"locus YMR205C, strain PFK2, active compounds read low",0.532 (active)
same,normalized growth,"locus YMR231W, strain pep5, active compounds read low",0.188 (active)
same,normalized growth,"locus YNL071W, strain lat1, active compounds read low",0.209 (active)
same,normalized growth,"locus YNL183C, strain NPR1, active compounds read low",0.808 (active)
same,normalized growth,"locus YNL209W, strain ssb2, active compounds read low",0.395 (active)
same,normalized growth,"locus YNL248C, strain rpa49, active compounds read low",0.378 (active)
same,normalized growth,"locus YNL322C, strain KRE1 (second series), active compounds read low",0.506 (active)
same,normalized growth,"locus YNR049C, strain mso1, active compounds read low",0.562 (active)
same,normalized growth,"locus YOR001W, strain rrp6, active compounds read low",0.26 (active)
same,normalized growth,"locus YOR070C, strain gyp1, active compounds read low",0.166 (active)
same,normalized growth,"locus YOR080W, strain dia2, active compounds read low",0.516 (active)
same,normalized growth,"locus YOR083W, strain WHI5, active compounds read low",0.369 (active)
same,normalized growth,"locus YOR106W, strain vam3, active compounds read low",0.187 (active)
same,normalized growth,"locus YOR231W, strain MKK1, active compounds read low",0.769 (active)
same,normalized growth,"locus YOR265W, strain rbl2, active compounds read low",0.432 (active)
same,normalized growth,"locus YOR270C, strain vph1, active compounds read low",0.192 (active)
same,normalized growth,"locus YOR290C, strain snf2, active compounds read low",0.305 (active)
same,normalized growth,"locus YPL051W, strain arl3, active compounds read low",0.199 (active)
same,normalized growth,"locus YPL078C, strain atp4, active compounds read low",0.373 (active)
same,normalized growth,"locus YPL106C, strain sse1, active compounds read low",0.444 (active)
same,normalized growth,"locus YPL240C, strain hsp82, active compounds read low",0.334 (active)
same,normalized growth,"locus YPL256C, strain CLN2, active compounds read low",0.81 (active)
